In PMC5700166:

molecular target: T1, GST-Nv-NF-kB (Ser allele) (Nematostella vectensis, UniProt A7UNT2 2-411); assay: protein-binding microarray (PBM); PBM: ~300 nM protein, 6 mM HEPES pH 7.8, 80 mM KCl, 0.5 mM EDTA, 0.5 mM EGTA, 6% glycerol, 35 ng/ul poly-dIdC, 1% milk, 1 h, room temperature; Ap Aiptasia and Nv Nematostella (sea anemones) / Co Capsaspora / Aq Amphimedon (sponge) / Dm Drosophila / Hu human; RHD is the Rel homology domain; high values mean tight binding; conditions: dsDNA, one strand shown
T1 sequence: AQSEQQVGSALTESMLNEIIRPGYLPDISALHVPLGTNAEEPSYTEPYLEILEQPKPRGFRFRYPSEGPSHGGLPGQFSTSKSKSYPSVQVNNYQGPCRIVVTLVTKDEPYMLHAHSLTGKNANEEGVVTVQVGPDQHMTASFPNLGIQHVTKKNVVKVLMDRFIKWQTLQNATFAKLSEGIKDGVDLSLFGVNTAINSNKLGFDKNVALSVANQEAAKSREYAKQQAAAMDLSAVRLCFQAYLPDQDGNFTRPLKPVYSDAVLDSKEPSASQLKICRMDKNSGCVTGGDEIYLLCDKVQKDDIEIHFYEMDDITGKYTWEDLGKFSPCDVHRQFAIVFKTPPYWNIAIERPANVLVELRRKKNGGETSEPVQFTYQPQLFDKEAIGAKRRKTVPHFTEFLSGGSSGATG

Sequence | binding signal
CCGATTAACATCAGGGGATGACCTGATGTTAATCGGGTCTTGATTCGCTTGACGCTGCTG | 3.75 z-score
CCGATTAACATCAATTTACCCACTGATGTTAATCGGGTCTTGATTCGCTTGACGCTGCTG | 2.27 z-score
CCGATTAACATCACGGGAAACCCTGATGTTAATCGGGTCTTGATTCGCTTGACGCTGCTG | 3.35 z-score
CCGATTAACATCAGGCAAGTCCCTGATGTTAATCGGGTCTTGATTCGCTTGACGCTGCTG | 3.07 z-score
CCGATTAACATCAGGGGGTAGAATGATGTTAATCGGGTCTTGATTCGCTTGACGCTGCTG | 4.04 z-score
CCGATTAACATCAGGGGAGAATATGATGTTAATCGGGTCTTGATTCGCTTGACGCTGCTG | 6.21 z-score
CCGATTAACATCAGGGGGCATTATGATGTTAATCGGGTCTTGATTCGCTTGACGCTGCTG | 3.29 z-score
CCGATTAACATCAGGAGAATCCCTGATGTTAATCGGGTCTTGATTCGCTTGACGCTGCTG | 1.07 z-score
CCGATTAACATCACTACTTTCCCTGATGTTAATCGGGTCTTGATTCGCTTGACGCTGCTG | 5.24 z-score
CCGATTAACATCAGGGAACTACCTGATGTTAATCGGGTCTTGATTCGCTTGACGCTGCTG | 4.46 z-score
CCGATTAACATCAGAGAAACCCCTGATGTTAATCGGGTCTTGATTCGCTTGACGCTGCTG | 4.24 z-score
CCGATTAACATCAATTCCCAAGGTGATGTTAATCGGGTCTTGATTCGCTTGACGCTGCTG | 2.02 z-score
CCGATTAACATCAGGGGGTATACTGATGTTAATCGGGTCTTGATTCGCTTGACGCTGCTG | 4.26 z-score
CCGATTAACATCAATATAGTCCCTGATGTTAATCGGGTCTTGATTCGCTTGACGCTGCTG | 4.68 z-score
CCGATTAACATCAGTACGGGAAATGATGTTAATCGGGTCTTGATTCGCTTGACGCTGCTG | 2.82 z-score
CCGATTAACATCAGAAATCCCGCTGATGTTAATCGGGTCTTGATTCGCTTGACGCTGCTG | 2.45 z-score
CCGATTAACATCACGGAGTCCCCTGATGTTAATCGGGTCTTGATTCGCTTGACGCTGCTG | 4.71 z-score
CCGATTAACATCACGGTACTTCCTGATGTTAATCGGGTCTTGATTCGCTTGACGCTGCTG | 4.94 z-score
CCGATTAACATCAGGAAGTTCCCTGATGTTAATCGGGTCTTGATTCGCTTGACGCTGCTG | 2.53 z-score
CCGATTAACATCAGGGAAAACACTGATGTTAATCGGGTCTTGATTCGCTTGACGCTGCTG | 5.79 z-score

Sequence | binding signal
CCGATTAACATCATCCGGGAAAATGATGTTAATCGGGTCTTGATTCGCTTGACGCTGCTG | 5.1 z-score
CCGATTAACATCATAGTCCCATGTGATGTTAATCGGGTCTTGATTCGCTTGACGCTGCTG | 1.82 z-score
CCGATTAACATCAGGCCTCCCCCTGATGTTAATCGGGTCTTGATTCGCTTGACGCTGCTG | 4.46 z-score
CCGATTAACATCACGGATTTCCCTGATGTTAATCGGGTCTTGATTCGCTTGACGCTGCTG | 5.46 z-score
CCGATTAACATCAGAAATCCCACTGATGTTAATCGGGTCTTGATTCGCTTGACGCTGCTG | 1.91 z-score
CCGATTAACATCACAATACCCCCTGATGTTAATCGGGTCTTGATTCGCTTGACGCTGCTG | 5.97 z-score
CCGATTAACATCAGAAAATGCCCTGATGTTAATCGGGTCTTGATTCGCTTGACGCTGCTG | 1.55 z-score
CCGATTAACATCAGGCGTCCCCCTGATGTTAATCGGGTCTTGATTCGCTTGACGCTGCTG | 4.71 z-score
CCGATTAACATCAGGGGTATAACTGATGTTAATCGGGTCTTGATTCGCTTGACGCTGCTG | 1.03 z-score
CCGATTAACATCAGGTAATTTACTGATGTTAATCGGGTCTTGATTCGCTTGACGCTGCTG | 3.5 z-score
CCGATTAACATCAGGGGAGTTAATGATGTTAATCGGGTCTTGATTCGCTTGACGCTGCTG | 4.74 z-score
CCGATTAACATCACCCACTTCCCTGATGTTAATCGGGTCTTGATTCGCTTGACGCTGCTG | 2.13 z-score
CCGATTAACATCAGGAACGCCCCTGATGTTAATCGGGTCTTGATTCGCTTGACGCTGCTG | 1.92 z-score
CCGATTAACATCACCCATGGGAATGATGTTAATCGGGTCTTGATTCGCTTGACGCTGCTG | 1.02 z-score
CCGATTAACATCAAAACAACCCCTGATGTTAATCGGGTCTTGATTCGCTTGACGCTGCTG | 2.19 z-score
CCGATTAACATCAGGGGCGCCCCTGATGTTAATCGGGTCTTGATTCGCTTGACGCTGCTG | 4.55 z-score
CCGATTAACATCACGGGGGGTAATGATGTTAATCGGGTCTTGATTCGCTTGACGCTGCTG | 2.9 z-score
CCGATTAACATCAGGGACAGCCCTGATGTTAATCGGGTCTTGATTCGCTTGACGCTGCTG | 2.03 z-score
CCGATTAACATCAGGGGACACCCTGATGTTAATCGGGTCTTGATTCGCTTGACGCTGCTG | 3.12 z-score
